In all, about 360,000 compounds went through this assay and about 2,800 (0.78%) were called active. The sample holds actives, similar compounds and a random draw of the others, so the mix is not that of the screen. A number with no mark means an inactive call. No stated cut-off is given here; in the data, active means inhibition above about 26%; inactive means the rest.
Test system: Nicotinate-nucleotide adenylyltransferase NadD (Staphylococcus aureus N315)
Test: S. aureus NadD enzyme activity blockers – biochemical, colorimetric, uHTS, primary screen (AID 602399)
Settings: purified NadD enzyme, colorimetric absorbance read-out; at 20 µM; stronger effect = higher value

SMILES	inhibition
COCCNC(=O)C(OC(=O)c1cccs1)c1ccc(F)cc1 (stereo unspecified)	2.74%
Cc1ccc(N2C(=O)C3N=NN(CC(=O)N4N=C(c5cccc6ccccc56)CC4c4ccccc4)C3C2=O)cc1 (stereo unspecified)	45.4% (active)
Cc1cc(C)cc(N(CC(=O)Nc2c(C)n(C)n(-c3ccccc3)c2=O)S(C)(=O)=O)c1	0.515%
COc1ccc(Cc2nc3ccc(C(=O)NCC4CCOCC4)cc3o2)cc1OC	0%
Cc1ccc(C2=NN(C(=O)CSc3nc(N)cc(N)n3)C(c3ccco3)C2)cc1 (stereo unspecified)	4.52%
O=C(Nc1ccc(NC(=O)c2cccs2)cc1)c1ccc2ccccc2c1	34.4% (active)
Cc1c(Cl)c([N+](=O)[O-])nn1Cc1ccc(C(=O)N/N=C\c2cc(Cl)ccc2O)o1	35.1% (active)
C[C@H](NC(=O)CC[C@H]1O[C@@H](n2ccc(=O)[nH]c2=O)[C@H](O)[C@@H]1O)c1cccc2ccccc12	-3.28%
Cc1cc2nc(-c3ccc(Cl)cc3)c(Cc3cccc(F)c3)n2c(C)c1Br	28.5%
c1ccc(CN2CCC(N=C3NN=C(c4ccc5c(c4)OCCO5)CS3)CC2)cc1	17%
O=C(COC(=O)c1ccc(Cl)nc1)NCc1ccc2c(c1)OCO2	0.8%
N#CCC(=O)Nc1ccc(C(=O)OCC(=O)Nc2sc3c(c2C#N)CCCC3)cc1	32.6% (active)
Cc1ccc(C2CC(c3cccc(Br)c3)n3nc(N)nc3N2)cc1 (stereo unspecified)	7.54%
Fc1ccc2c(c1)C(c1cccnc1)=NNC(c1cccs1)=N2	-1.68%
COc1cc(NS(=O)(=O)c2ccc(NC(=S)NC(=O)c3ccc(Br)cc3)cc2)ncn1	16.5%
COC(=O)[C@@]1(Cc2ccc(F)cc2)[C@H]2c3cc(C(=O)N4CCCC4)n(Cc4ccc(OC(F)(F)F)cc4)c3C[C@H]2CN1C(=O)c1ccccc1	13.9%
CNC(=O)C1CCN(S(=O)(=O)c2c(C)noc2/C=C/c2cccc(C)c2)CC1	-4.39%
CC(C)(C)C(=O)Nc1ccc(C(=O)N/N=C/c2ccccc2OC(=O)c2ccc(Cl)cc2Cl)cc1	38.5% (active)
COc1cc(CNC2CCCC2)c(Br)cc1OCc1ccccc1	-2.14%
O=C(COC(=O)c1cccnc1Cl)Nc1ccc(S(=O)(=O)N2CCOCC2)cc1	-4.21%
O=C(CNS(=O)(=O)c1ccc(Br)s1)N1CCN(C(=O)c2ccco2)CC1	-0.302%
COc1ccc(C(=O)N2CCCC(C(=O)c3ccccc3OC)C2)cc1OC (stereo unspecified)	-7.22%

SMILES	inhibition
COc1ccc(Br)cc1/C=N/Nc1ccc(S(=O)(=O)Nc2ccccc2C(=O)O)cc1[N+](=O)[O-]	37.4% (active)
COCCNC(=O)Cn1cc2c(n1)CCCCC2	4.24%
CC/C(=N\O)C(C)(C)/[N+]([O-])=C/c1ccc(Br)cc1	-4.93%
Cc1ccc(-c2cc(C(=O)N/N=C/C=C/c3ccco3)c3ccccc3n2)cc1C	53% (active)
COc1ccc(C(NC(=O)C2CCN(CCCc3ccccc3)CC2)c2cccs2)cc1 (stereo unspecified)	0.814%
COc1ccc(-c2ccc(CN3C(C(C)C)C(=O)N(Cc4cn(CC5CCCCC5)nn4)CCS3(=O)=O)cc2)cn1 (stereo unspecified)	4.8%
CCCc1nc(SCC(=O)Nc2ccccc2OC)c2c(=O)n(C)c(=O)n(C)c2n1	-1.01%
O=C(CSc1nnc(-c2cnccn2)n1Cc1ccco1)c1ccc(Cl)c(Cl)c1	10.3%
Cc1cc(C(=O)CSc2nc(N)cc(=O)[nH]2)c(C)n1CCc1ccc(Cl)cc1	45.2% (active)
COc1ccccc1C(=O)NCC(=O)OCC(=O)Nc1nnc(-c2ccccc2)o1	10.3%
COc1ccccc1N(CC(=O)N1CCCCC1)S(=O)(=O)c1ccccc1	0.503%
O=Cc1cn(-c2ccccc2)nc1-c1ccccn1	-0.605%
Cc1nc(N2CCC(C)CC2)c2c(C)c(C(=O)Nc3cc(F)ccc3C)sc2n1	7.17%
CCOc1ccc(-c2cn(S(=O)(=O)c3cccc4nsnc34)nc2N)cc1	-0.18%
COC(=O)c1ccc(-n2cnc3ccccc32)nc1	-5.95%
COc1cccc(CNCCc2c[nH]c3ccccc23)c1OCc1ccccc1F	-4.86%
CN(C)S(=O)(=O)c1ccc(N/C=C(\[N+](=O)[O-])S(=O)(=O)c2ccccc2)cc1	-3.76%
COc1ccc(S(=O)(=O)N2CCC(C(=O)OCC(=O)c3ccccc3)CC2)cc1[N+](=O)[O-]	-4.05%
CC(C)Oc1ccc(/C=C(\NC(=O)/C=C/c2ccco2)C(=O)NCCc2nc3ccccc3[nH]2)cc1	40.3% (active)
CN(CCC1CCOCC1)Cc1cn[nH]c1-c1ccc(-c2ccccc2)cc1	-6.91%
O=[N+]([O-])c1cc(Cl)cc(/C=N/NC(=S)Nc2cc(S(=O)(=O)N3CCOCC3)ccc2Cl)c1O	47.9% (active)
CCOc1cc(/C=N/NC(=O)c2c(C)nc3ccc(Cl)cn23)ccc1O	-0.152%

SMILES	inhibition
CN(C)/C=C(\C#N)C(=O)c1cccnc1Oc1cccc(F)c1	-0.906%
CCN(CC)C(=O)c1nc[nH]c1C(=O)N(C)Cc1ccccc1	-5.16%
CC1(Oc2cccc(F)c2)CCN(Cc2ccccc2OC(F)F)C1 (stereo unspecified)	-4.85%
O=C(NC(Cc1c[nH]c2ccccc12)C(=O)N/N=C/c1ccc(Br)cc1)c1cccs1 (stereo unspecified)	32% (active)
O=C(NNc1c2ccccc2nc2ccccc12)c1cc2ccccc2cc1O	50.6% (active)
Cc1ccc(-c2csc(N3CCN(c4cc5c(cc4Cl)nc(-c4ccncc4)n5CCOCCO)CC3)n2)cc1	-0.493%
O=C(O)CCN(Cc1ccccc1)S(=O)(=O)c1c(Cl)cccc1Cl	-4.97%
O=C(NCC1CCCCC1)NCC1CCCCC1	2.72%
Cc1ccc(S(=O)(=O)c2cc3c(=O)n4cccc(C)c4nc3n(CCc3ccccc3)c2=N)cc1C	-1.62%
COc1ccc(C(=O)N2CCCCC2c2cc(C(=O)Nc3ccc(F)c(Cl)c3)no2)cc1 (stereo unspecified)	2.01%
COc1ccc(CCNC(=O)/C(C#N)=C2\N=C(NC(=O)c3cccs3)c3ccccc32)cc1	2.29%
COc1ccc(S(=O)(=O)N/N=C\c2ccc(OC)c(COc3ccc(C)cc3[N+](=O)[O-])c2)cc1	18.5%
CN(c1ccccn1)c1ncnc2[nH]ncc12	-2.6%
Cc1csc(NC(=O)CSc2ccc(-c3ccc(F)cc3)nn2)n1	0.514%
COc1cccc2sc(NNC(=O)c3nc4ccccc4s3)nc12	36.6% (active)
COc1ccc(OC)c(C(=O)c2coc3ccc(O)c(CN4CCOCC4)c23)c1	36.3% (active)
Cc1c(S(=O)(=O)NCc2ccccc2)c(=O)n(C)c(=O)n1C	-3.14%
COc1cc(Cl)cc(C2NC(=O)NC(C)=C2C(=O)NCc2ccccc2)c1O (stereo unspecified)	-2.49%
O=c1oc(-c2ccco2)nc2sc3c(c12)CCCCC3	-5.51%
Cc1cc2nc(-c3ccc(F)cc3)c(Cc3ccsc3)n2c(C)c1Br	16.1%
COc1ccccc1/C=C/C=N/n1c(-c2ccc(Cl)cc2Cl)n[nH]c1=S	28% (active)
S=c1[nH]nc(-c2cccs2)n1/N=C/c1cn(-c2ccccc2)nc1-c1ccc(Cl)cc1	32.6% (active)

SMILES	inhibition
CCNC(=O)Nc1ccc(S(=O)(=O)Nc2cnc(C)nc2C)cc1	4.03%
CCCOc1ccc(C2C(C(=O)c3ccc(C)o3)=C(O)C(=O)N2CCCn2ccnc2)cc1 (stereo unspecified)	17.5%
COc1ccc(C2(CNC(=O)C(c3ccccc3)c3ccccc3)CCOCC2)cc1OC	-2.03%
Nc1cccnc1Sc1ccccc1	-5.1%
CCOC(=O)[C@]12CCCC=C1N(Cc1ccc(Cl)cc1Cl)C(=O)[C@H](CC(=O)N1CCCCC1)C2	-1.55%
Cc1ccc2nc(-c3ccco3)c(Cc3cccc(Cl)c3)n2c1	2.81%
O=C(NCCCCc1ccccc1)C1CC(c2ccc([N+](=O)[O-])cc2)=NO1 (stereo unspecified)	-8.64%
Cc1ccc(NC(=O)CCNC(=O)c2ccc([N+](=O)[O-])cc2)cc1S(=O)(=O)N1CCOCC1	0.847%
Nc1nonc1-n1nnc(C(=O)N/N=C/c2cc(Br)ccc2O)c1CSC1=NCCS1	37.3% (active)
FC(F)(F)c1ccnc(Oc2ccc(C3=NCCS3)cc2)c1	-2.78%
CCOc1cc(/C=C/C(=O)OCC(=O)NCCN2C(=O)CSC2=O)ccc1OCC(C)C	0.893%
OC(c1ccc(F)cc1)c1ncc(-c2cccc(C(F)(F)F)c2)[nH]1 (stereo unspecified)	0.456%
C[C@H]1COC(=O)[C@H](CC(=O)OC(C)(C)C)C/C=C\C[C@@H](CC(=O)N[C@H](CO)Cc2ccccc2)C(=O)N1	-1.24%
COc1ccc(OC)c(/C=N/NC(=O)CSc2nnc(C)n2-c2ccccc2)c1	4.2%
O=C(NCCc1cccc(F)c1)C1CC(O)CN1C(=O)Nc1ccccc1 (stereo unspecified)	0.207%
CN1CCN(C(=O)/C(=C\c2ccc3c(c2)OCO3)NC(=O)c2cccs2)CC1	-6.87%
Cc1ccc(NS(=O)(=O)c2cc3c(cc2Br)NC(=O)CO3)cc1C	-3.42%
COc1ccc(Cl)cc1C(=O)NNC(=S)NC(=O)/C=C/c1ccco1	41.2% (active)
CCCCc1ccc(S(=O)(=O)NC(=O)C2(C)CCN2C(=O)c2c(C)noc2C)cc1 (stereo unspecified)	-0.915%
Cc1cc(C=O)c(C)n1-c1ccc(NC2CCCCC2)c([N+](=O)[O-])c1	0.0872%
